Assay results published in PubChem BioAssay AID1508600 (Functional Genomics Laboratory (NCATS/FGL), 2020).
Among all 53,000 sequences or so, about 3,700 (7%) were called active. Only a selection was taken, and actives are over-represented in it overall. A number with no mark means an inactive call.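 The calls were made as follows: active = gene knockdowns whose robust z-score for IL-1 alpha signal is at least 2 or at most -2, so actives lie on both sides; inactive = the rest.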

Assay: Components of the Cytosolic LPS Sensing Pathway: Gene Identification via Genome-wide siRNA Screen;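 also: robust z of the log signal after scaling to non-targeting control siRNA wells of the plate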
Conditions: RAW264.7 macrophages, IL-1a HTRF, actives lie on both sides, screened at 100 nM (by protocol), cells primed 5 h with Pam3CSK4 first
How it was run: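 IL-1a HTRF of supernatants after 24 hour LipidA transfection of Pam3CSK4-primed (5 hours) RAW264.7 cells, 48h post-siRNA transfection (100 nM). Scores: percent of plate negative-control median, then log-based robust z-score.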

Sequence | z-score
GUUUCUGGAGACGGUGGAGTT against Rpl10a | 1.74
GGAACAUCAUCCACUGGAATT against Crhr1 | 6 (active)
GGAUGAAGAAAACUGGCUUTT against Tsx | -0.764
GCCCAUUUUAGUAAACGAATT against Dspp | 1.87
GCUGAUGGAGAGUUAUUUGTT against Rcbtb1 | 0.675
GGGAGAACACAUCUACUGATT against Slamf6 | -1.17
GGAAAUGGAUCCAGAAUAUTT against Smarca1 | -1.12
GUGAGACCAAGUUACAGGATT against Olfr1504 | 1.5
GGUCUACGCUAUCCUAGUUTT against Grin1 | -2.23 (active)
GCGAGAUGGAAGGAUCUUGTT against Anapc13 | 5.28 (active)
GGGCAAAAUCGUGUCAAGCTT against Dpp9 | 0.253
GGCUUACAGUUCCAUAUGGTT against Olfr401 | -1.11
GCAGAGGCUCGUCCAUAUATT against Dnpep | -0.205
CGCCCAUGUACAGAUUUGUTT against Olfr429 | -2.33 (active)
CCUACGUCAUUUCAGCACCTT against Hc | 0.356
GGAGCUUCAUCUUUCAAGATT against Uqcrc2 | -0.0657
GGGACUCGGGCAGUAUUCATT against Tgm5 | -0.185
GCUAAUCGAAGUUGAAAUUTT against Soga3 | -0.316
GGGUAUAUUUGGAACUACGTT against Ppa1 | -1.2
GGCAUGAUGUUCAUGGAUATT against Nup62 | -2.04 (active)
GGAGAUUUUCAAGAGACUCTT against 0610010F05Rik | 1.94
GGCAUCACUGGUAAACAUUTT against Frzb | -0.196

Sequence | z-score
GCCAGGUUUUCUCCAUAGATT against Tmem44 | -0.841
GUAUCAUGACAGCUGUUUUTT against Olfr519 | -0.254
GGUUCUCGUGUGGCACACUTT against B3gat2 | 0.126
CGAUGCUAGAGAUUAAUCATT against Rdh10 | -0.0597
GGCCACCUAUGAUGGAAAUTT against Kdelr2 | -0.379
GGUACAAAAUGGCUUGUUGTT against Tmem215 | 2.53 (active)
CCUCAUUGAGUUUUGAAGATT against Dtd2 | -0.329
GGCUAUGUUAAUUUGUCCCTT against Hc | 0.00272
GGAGAUUGACAUUAGCAACTT against Rps6ka2 | 3.02 (active)
GGUUUGUGACAUUAUCUGCTT against Wrnip1 | 2.36 (active)
GGCAGAGCCAGAAAAAUUGTT against Slc30a1 | 0.306
GGGAAUUUUGAAAAGGCUGTT against Nphp3 | 2.12 (active)
GGAGUUCAACUAGAUGUGGTT against Bcl2l13 | -1.2
GGACAAACAGCUUCAAGAUTT against Psmd2 | -2.26 (active)
CCUGUGUUUCAGUUUGGUATT against Clptm1l | 0.549
GGAAUAGGCCUUCUUGCUGTT against Matr3 | -0.395
GGCAAGAUGAAUUAAAAUGTT against Gcfc2 | -0.964
CCAACCACAGGAUCAGAUGTT against Prrg4 | 0.556
GCAGACUCUUCCAAGUAAUTT against Lrrc28 | 0.529
GGAGCUUGACAUUAAGGACTT against Erc2 | 0.809
GGAGGUGAAGCUCAUUGUCTT against Ildr1 | -0.165
GGGCCAUUGUCAAGGUGAUTT against Olfr632 | -0.408

Sequence | z-score
GCACUCAGAACAACUAAAATT against Dglucy | 0.641
GGAGGAAUACCAGGAAUACTT against Sncb | 0.33
GGAAGAAGAAGAUAAAGCGTT against Grk6 | 0.184
GGUUGAAUAUACUUAGCACTT against Gm5082 | 0.947
CCUCGGUCAGAUUCCUGAUTT against Phpt1 | 0.101
GGUAGUGUCUAACUUCUGGTT against Zkscan17 | 2.13 (active)
GGAGAUGCUGUUCUUUCCGTT against Casc3 | -1.18
GGGAAGCUAAUAAAAGCACTT against Rgs20 | -0.902
GCUUAUAAUGCCAUUACUUTT against Rad21 | -0.548
GGACCUCACAAUGAGUAUGTT against Thtpa | 1.23
GGAUCAAAAGGUGAAUGCUTT against Vmn1r67 | -2.54 (active)
GGACCAUCUCUUUGAUUGGTT against Olfr424 | -1.12
GGAUUAGGUCAUUAUUAGGTT against Kcne3 | -0.202
GCAACUAUCCACUCUCUGCTT against Emg1 | 0.977
GCCUGAUGUUGUUUCCAAATT against Lias | 2.67 (active)
GGCACGUUAUGAAGACCAGTT against Ttc6 | 1.49
GCCACUUGUGCUAAGCUGUTT against Ager | -0.768
GGGUCAGAGUUUUUCCAUCTT against Otog | 2.72 (active)
GGCUGCUAAUUGGAUUUUUTT against Ccnj | -0.936
GGAUGGCUACCGAAAAAAUTT against Eif3c | 0.967
GGAGGAUGACAAAAUCUAUTT against Rnf113a2 | 1.25
CCAAUUGCUCUCCAUGAAATT against Coro1c | 0.331

Sequence | z-score
GGUCCUGAAGAAGAUUGCATT against Hmox1 | -0.72
AUGAAAACCAUUCCCAAUUTT against Olfr435 | 5.22 (active)
GCGGGCUUUGCUGAGAUUUTT against Zbtb48 | 0.604
CCCGUGCUUCAAAUAGAGATT against Cavin3 | 0.789
GGUCUCAGACACCUGACUCTT against Opa3 | 1.53
GGGCAGAGUGGAGUAUCUGTT against Cbx4 | -1.35
GGAGAUUUUCCAGAGGCUGTT against Josd1 | -2.24 (active)
GGACAUUCUCAAAUCUUGATT against Praf2 | 0.244
GGUAAAGGUAAACUUAUACTT against Vmn1r148 | -4.68 (active)
CGUACACCGUAUUCAUGACTT against Rapgef5 | 3.6 (active)
GGUGUGUUUGCUAUUUCCATT against Olfr259 | 0.4
GCUAAGGCUUGGAAUGACATT against Maged1 | -0.105
GGAACACAAUAGUACAUACTT against Slc2a4 | 3.98 (active)
GGCGAUAGACGAGUAUCAGTT against Aida | 0.41
CGGUCAUGUCUACAUGUGCTT against Cfp | -0.0864
GGCGAAUGUUUACGAGAACTT against Sh2d1b2 | 0.327
GGAUCAUUUACAUUCAUACTT against Alg12 | -2.6 (active)
GGAUCUCUCUUUCCUCCUCTT against Gli1 | 0.0792
GGAAGUCAAGCAUAUUGCCTT against Sntb2 | 3.04 (active)
GGAUCAUGUCAUCACAAAATT against Fzd3 | -0.319
GCGUAUACCAUGCAGAUAUTT against Sigmar1 | 1.05
GGACUAAUCCCAUUUUCUUTT against Zfp422 | -0.292

Sequence | z-score
GGCAGACUGCUGACAUAUGTT against Cd37 | -2.44 (active)
GGCUACCAAGGCAGUUUCCTT against Glis1 | -1.35
GGACAUUUUUCAUUUGUGATT against Zfhx4 | 1.28
GGCUGGUGCUGAAUAUCUUTT against Bnip5 | 0.507
CGGUAGAAGGCUUAGGCAATT against Aox1 | -0.922
GGAUUCCAUCUUUGUAUGATT against Cbr4 | 0.689
GGUCAAUGGCCACAAGUUCTT against Prkce | 0.421
GGGCAUUUGGCCUUUCUCATT against Cpsf4 | -0.905
GUUCUCAAGUAUCCCAGGCTT against 1110006O24Rik | -0.661
GCCUAACCUGGUAUCCCAGTT against Zfp92 | -1.03
GGACAGUAAUAUGAUGAGCTT against Lzts1 | -0.943
GGUAUUCCAAUAACUGUACTT against Fip1l1 | -0.269
GGAGCUUGUGAACACCUUCTT against Nudc | 0.718
GGGACUUCCUUAUUGGAACTT against A830019P07Rik | 1.23
CGAAACACUCAAGGUUGUATT against Creb3l2 | -0.314
GCGGCAGUAAAUUGUGAGGTT against Grin3b | 1.4
GCGCAGAAGAGGCUAUUAUTT against Asprv1 | -0.125
GGCGACCACUUUGUCUACATT against Plekhg3 | 1.1
CCUGAUCUUAAACAAAGAATT against 2610507B11Rik | -0.742
GGCCUUUACACGUGAGUCUTT against Zfp420 | -0.864
